Assay outcomes from PubChem BioAssay.
ClpP mod – qHTS Assay for Activators of ClpP; actives 1.9% (n = 340,000); ATP-dependent Clp protease proteolytic subunit (Bacillus subtilis (strain 168)), P80244; Potency, µM (highest dose often 57.5 µM); purified B. subtilis ClpP, FRET peptide cleavage, 20 min; active = well fitted falling curve with a large enough effect; inconclusive = small, poorly fitted or top-dose-only effect; inactive = no such curve, though single readings can be large or run the other way; also: the source files actives as falling curves though it sought activators and does not explain the sign; nearly all actives have a fitted effect of over 65% in size
Target sequence (P80244 whole entry, looked up): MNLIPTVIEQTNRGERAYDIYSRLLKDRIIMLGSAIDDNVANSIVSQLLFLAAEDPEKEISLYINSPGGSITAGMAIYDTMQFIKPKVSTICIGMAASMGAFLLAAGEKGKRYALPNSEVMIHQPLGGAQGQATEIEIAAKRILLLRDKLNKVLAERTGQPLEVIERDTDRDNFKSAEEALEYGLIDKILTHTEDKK
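Purified B. subtilis ClpP, 10 microg/mL final in Tris/HCl pH8 with KCl, BSA, glycerol and Tween-20, cleaved an Abz/nitrotyrosine-quenched decapeptide. Fluorescence (ex 320, em 430) was read at 0 and 20 min at room temperature. Delta was normalized to 5.8 microM ADEP and DMSO/no-enzyme controls.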
GLP-1R inv ag – inverse agonists of human GLP-1 receptor | HEK293 GLP-1R CRE-luciferase, luminescence, 24 h; GLP-1R form is constitutively active | Potency, µM (highest dose often 38.3 µM), hits mostly inhibitors | actives 1.6% (n = 410,000) | AID 624417; also: nearly all actives have a fitted effect of over 55% in size
Target sequence (P43220 whole entry, looked up): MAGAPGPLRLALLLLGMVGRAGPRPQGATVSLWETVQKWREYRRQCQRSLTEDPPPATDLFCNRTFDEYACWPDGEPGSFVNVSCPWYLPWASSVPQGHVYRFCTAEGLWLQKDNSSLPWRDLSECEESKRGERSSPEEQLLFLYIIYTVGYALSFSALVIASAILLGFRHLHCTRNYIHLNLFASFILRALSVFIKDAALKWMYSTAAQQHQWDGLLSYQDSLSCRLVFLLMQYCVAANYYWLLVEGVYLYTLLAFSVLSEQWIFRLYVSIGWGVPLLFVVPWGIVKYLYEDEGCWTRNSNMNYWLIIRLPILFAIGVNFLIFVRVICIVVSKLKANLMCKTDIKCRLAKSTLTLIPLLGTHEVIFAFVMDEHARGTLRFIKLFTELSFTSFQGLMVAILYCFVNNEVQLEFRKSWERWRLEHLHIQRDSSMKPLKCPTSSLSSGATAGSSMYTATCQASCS
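Inverse agonism was detected as reduced cAMP-driven luciferase luminescence after 24 h compound treatment. The cells were HEK293 clones expressing constitutively active human GLP-1R with the reporter. Reporter-only and GPR119 cell lines served as counterscreen controls.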
DRD3 antagonist – antagonists of human D3 dopamine receptor | P35462 | D3R cells, DiscoveRx beta-arrestin luminescence, antagonist mode; stronger effect = lower value | max response, negative = inhibition, % | actives 2.5% (n = 360,000); in the data active = max response below about -50%; inconclusive = no clear call, values can overlap the other calls
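Cells plated overnight at 1500 cells/well, then exposed to library compounds with dopamine controls for 90 minutes at 37 degrees C. DiscoveRx reagent added for 30–60 minutes at room temperature; luminescence read, quantitative HTS format.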
HEK293 tox – cytotoxic in the GLP-1 receptor inverse agonist counter-screen. AID 624418. actives 0.13% (n = 410,000). Potency, µM (doses to about 38.3 µM), actives largely listed as inhibitors. HEK293 cAMP-luciferase reporter cells, luminescence, 24 h;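 also: loss of luciferase light is scored as toxicity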
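To flag toxic compounds, the library was rerun on cells for 24 hr at 37 deg C and 5% CO2. Viability-linked luminescence was captured 12 min after adding luciferase detection reagent.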
D3 ag – agonists of human D3 dopamine receptor; P35462; D3R DiscoveRx beta-arrestin cells, luminescence, 90 min; max activation, %; actives 0.58% (n = 410,000); AID 652048; in the data active = max activation above about 30%
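Cells at 1500/well, incubated overnight, then treated with pinned compounds (dopamine as control) for 90 min at 37 degrees C. DiscoveRx reagent added for 30 - 60 minutes at room temperature; luminescence read.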
GLP1R ag – GLP-1 receptor (human) agonism. HEK293 GLP-1R CRE-luciferase, luminescence, 4-6 h; cells express a hypersensitive GLP-1R form. Potency, µM (doses to about 45.6 µM), usual class: activators. actives 0.007% (n = 380,000)
A number is an active result; . = inactive; ? = inconclusive; / = not tested or not shown; ! = repeats disagree. Compounds with a hit are over-represented: about 5.7% of the library has one in this group of screens. Unless noted, calls follow the shape of the dose curve; as a rule, active = well fitted curve in the direction sought with a large enough effect; inconclusive = small, poorly fitted or top-dose-only effect, or another doubt; inactive = no such curve, though single readings can be large; an effect the other way counts as inactive or inconclusive.

SMILES	ClpP mod	GLP-1R inv ag	DRD3 antagonist	HEK293 tox	D3 ag	GLP1R ag
CCOC(=O)C1CCN(Cc2cccc(Oc3ccc(Cl)cc3)c2)CC1	.	?	?	.	.	.
N#Cc1nc(-c2ccco2)oc1N1CCOCC1	.	.	.	.	.	.
COC(=O)c1cc(C(=O)OCC(=O)Nc2ccccc2OC(F)F)cc([N+](=O)[O-])c1	28.2µM	.	.	.	.	.
CCN(CC(=O)Nc1ccc(NC(C)=O)cc1)C(=O)/C=C/c1cn(-c2ccccc2)nc1-c1cccs1	?	.	.	.	.	.
O=C(CCNC(=O)Cn1ccc2ccccc2c1=O)NCCN1CCN(c2cccc(Cl)c2)CC1	.	?	-60.5	.	.	.
COc1cc2c(cc1NC(=O)C(C)Sc1ccc(C)cc1)oc1ccccc12 (stereo not drawn)	.	?	.	.	.	.
C/C(=N\NC(=S)NC1CCCCC1)c1cccs1	.	?	.	?	.	.
Oc1c(Br)cc(Br)cc1/C=N/c1nccs1	.	?	-55.2	.	.	.
CCO[C@@H]1OC(C(=O)NCc2ccccc2)=C[C@H](c2cn(C(C)=O)c3ccccc23)[C@H]1CCCO	.	.	.	.	67	.
Cc1coc2cc3oc(=O)c(CC(=O)NCCc4ccccc4)c(C)c3cc12	.	.	/	.	.	/
COc1cc(Cl)c(C)cc1NC(=O)CCc1c(C)nc2c3cccnc3nn2c1C	25µM	.	/	.	.	/
N#Cc1ccccc1NC(=O)CN(Cc1ccccc1)Cc1ccccc1	/	7.1µM	.	.	.	.
O=C(Nc1ccccc1)OCCCCOC(=O)Nc1ccccc1	.	.	.	.	.	.
CCCCn1c(-c2cccc3ccccc23)nc2cc3[nH]c(=O)c(C(C)C)nc3cc21	.	?	.	.	.	.
COc1ccccc1CNc1cc(-c2ccccc2)ccc1OC	25µM	?	.	.	.	.
CCOC(=O)c1ccccc1NC(=O)N(C(C)C)C1CCN(C(C)=O)CC1	28.2µM	.	/	.	.	/
C#CC1(O)CCC2C3CCc4cc(O)cc(C)c4C3CCC21C (stereo not drawn)	32µM	.	.	.	.	.
CCC(=O)NCCn1ccc2ccccc21	.	.	.	.	.	.
CC1CCN(S(=O)(=O)c2ccc3nc(NCc4ccccc4)ccc3c2)CC1	.	?	/	.	.	/
CC(NC(=O)CN1CCN(c2cccc(Cl)c2)CC1)c1ccccc1 (stereo not drawn)	.	?	?	.	.	.
CCN1CCN(C(=O)c2cn(CCOC)c(=O)c3c2c2ccccc2n3C)CC1	?	.	.	.	.	.
CC(/C=N/NC(=O)c1nnn(-c2nonc2N)c1CN1CCCCC1)=C\c1ccccc1	.	?	.	.	.	.
COCCCNC(=O)c1cn(CCOC)c(=O)c2c1c1ccccc1n2C	.	.	.	.	.	.
COC(=O)c1ccc(NC(=O)CN2CCN(S(=O)(=O)c3ccc(Br)cc3)CC2)cc1	.	3.55µM!	.	.	.	.
COc1ccccc1CNC(=O)CN1C(=O)CSc2ccc(S(=O)(=O)N3CCCCC3)cc21	.	?	/	.	.	.
SMILES	ClpP mod	GLP-1R inv ag	DRD3 antagonist	HEK293 tox	D3 ag	GLP1R ag
C(=N\c1nc2ccccc2[nH]1)/c1cccs1	.	.	-56.6	.	.	.
CCOc1cccc(C(=O)Nc2cccc(-c3nnc(-c4ccccc4)o3)c2)c1	.	.	.	.	39	.
COc1ccccc1NC(=O)CCn1cnc2ccccc2c1=O	.	.	/	.	.	/
CCc1nc(SCC(=O)Nc2ccc(NC(C)=O)cc2)n[nH]1	.	.	/	.	.	/
C[C@H]1O[C@H](O[C@H]2[C@H](O)[C@@H](O)[C@@H](O[C@H]3[C@H](O)[C@@H](O)[C@H](O)O[C@@H]3CO)O[C@@H]2CO)[C@H](O)[C@@H](O)[C@@H]1N[C@H]1C=C(CO)[C@@H](O)[C@H](O)[C@H]1O	/	/	/	/	.	/
COc1ccc(CNC(=O)Cn2ncn3nc(-c4cccs4)cc3c2=O)cc1	.	.	/	.	.	/
CCC(=O)N1CCN(c2ccc(NC(=O)c3cc4ccccc4o3)cc2Cl)CC1	.	11µM	.	.	.	.
CCCNC(=S)N(Cc1ccccc1)Cc1nc2ccccc2c(=O)[nH]1	28µM	?	.	.	.	.
O=C(CCc1nc(-c2ccccc2F)no1)Nc1cccc(C(F)(F)F)c1	.	?	/	.	.	/
COc1ccc(OC)c(CNC(=O)c2cc(=O)[nH]c3ccc(S(=O)(=O)N4CCCCC4C)cc23)c1 (stereo not drawn)	.	.	/	.	.	/
O=C(Cn1c2ccccc2c(=O)c2ccccc21)Nc1ccccc1F	12.6µM	.	.	.	.	.
COCCC(=O)N1CCCC(CNS(=O)(=O)c2ccc(OC)cc2)C1 (stereo not drawn)	.	.	-63	.	.	.
CCOc1cccc2sc(N3CCN(C(=O)c4ccc5ncsc5c4)CC3)nc12	22µM	.	.	.	.	.
N/C(=N\OC(=O)c1ccc(Cl)cc1Cl)c1ccccn1	.	5.62µM	.	.	.	.
O=C(CSc1nnc(-c2ccccc2)c(-c2ccccc2)n1)NC1CCCCC1	.	.	/	.	.	/
O=C(CN1CCN(c2ncccn2)CC1)N1CCc2ccccc21	.	.	-82	.	.	.
CCCn1c2ccccc2c2cnn(CC(=O)NCCc3ccc(OCC)c(OCC)c3)c(=O)c21	.	.	/	.	.	/
CCNc1nc(NCC)nc(OCCOC(=O)c2ccccc2)n1	.	.	.	.	.	.
Cc1ccc(NC(=O)COc2coc(CN3CCN(Cc4ccccc4)CC3)cc2=O)cc1	28.2µM	.	.	.	.	.
CCc1cccc(NC2c3ccccc3C(=O)N2c2ccc(C)cn2)c1 (stereo not drawn)	.	12.6µM	.	.	.	.
CCCCn1c(-c2ccccc2C)nc2cc3[nH]c(=O)c(C(C)C)nc3cc21	.	?	-64	.	.	.
COc1ccc(-n2nnnc2C(c2ccnc3ccccc23)N2CCN(C/C=C/c3ccccc3)CC2)cc1 (stereo not drawn)	.	?	-54	.	.	.
COC(=O)c1c(-c2cccs2)csc1NC(=O)c1ccc(C(C)(C)C)cc1	.	.	/	.	.	/
COc1ccc(Cn2c(SCc3ccc(C)cc3)nc3cc(OC)c(OC)cc3c2=N)cc1Cl	.	.	.	?	.	.
O=C(NCc1ccc(Cl)cc1)C1CCCN(c2ncnc3onc(-c4ccc(F)cc4)c23)C1 (stereo not drawn)	.	.	/	.	.	/
CCOC(=O)c1cnc2ccc(OCC)cc2c1NCc1ccccc1OC	22µM	.	.	.	.	.
